Results taken from PubChem BioAssay AID504339 (National Center for Advancing Translational Sciences (NCATS), 2011).
The whole screen tested about 390,000 compounds, of which about 17,000 (4.4%) were called active. Not shown: some 8% with an inconclusive outcome. Shown is part of a subset that was picked to be rich in actives. Values without a mark were called inactive. Calls come from the whole dose curve; as a rule, active = well fitted inhibition curve with a large enough effect; inconclusive = small, poorly fitted or top-dose-only effect; inactive = no such curve, though single readings can be large or run the other way.

target: Lysine-specific demethylase 4A (Homo sapiens) (UniProt O75164); test: qHTS Assay for Inhibitors of JMJD2A-Tudor Domain; settings: AlphaScreen JMJD2A-Tudor / H3K4me3 peptide binding; series mostly up to 114 µM; activity change, negative = inhibition: at the top concentration; note: nearly all actives have a fitted effect of over 50% in size
Sequence (O75164 whole entry, looked up, the tested form may be a part): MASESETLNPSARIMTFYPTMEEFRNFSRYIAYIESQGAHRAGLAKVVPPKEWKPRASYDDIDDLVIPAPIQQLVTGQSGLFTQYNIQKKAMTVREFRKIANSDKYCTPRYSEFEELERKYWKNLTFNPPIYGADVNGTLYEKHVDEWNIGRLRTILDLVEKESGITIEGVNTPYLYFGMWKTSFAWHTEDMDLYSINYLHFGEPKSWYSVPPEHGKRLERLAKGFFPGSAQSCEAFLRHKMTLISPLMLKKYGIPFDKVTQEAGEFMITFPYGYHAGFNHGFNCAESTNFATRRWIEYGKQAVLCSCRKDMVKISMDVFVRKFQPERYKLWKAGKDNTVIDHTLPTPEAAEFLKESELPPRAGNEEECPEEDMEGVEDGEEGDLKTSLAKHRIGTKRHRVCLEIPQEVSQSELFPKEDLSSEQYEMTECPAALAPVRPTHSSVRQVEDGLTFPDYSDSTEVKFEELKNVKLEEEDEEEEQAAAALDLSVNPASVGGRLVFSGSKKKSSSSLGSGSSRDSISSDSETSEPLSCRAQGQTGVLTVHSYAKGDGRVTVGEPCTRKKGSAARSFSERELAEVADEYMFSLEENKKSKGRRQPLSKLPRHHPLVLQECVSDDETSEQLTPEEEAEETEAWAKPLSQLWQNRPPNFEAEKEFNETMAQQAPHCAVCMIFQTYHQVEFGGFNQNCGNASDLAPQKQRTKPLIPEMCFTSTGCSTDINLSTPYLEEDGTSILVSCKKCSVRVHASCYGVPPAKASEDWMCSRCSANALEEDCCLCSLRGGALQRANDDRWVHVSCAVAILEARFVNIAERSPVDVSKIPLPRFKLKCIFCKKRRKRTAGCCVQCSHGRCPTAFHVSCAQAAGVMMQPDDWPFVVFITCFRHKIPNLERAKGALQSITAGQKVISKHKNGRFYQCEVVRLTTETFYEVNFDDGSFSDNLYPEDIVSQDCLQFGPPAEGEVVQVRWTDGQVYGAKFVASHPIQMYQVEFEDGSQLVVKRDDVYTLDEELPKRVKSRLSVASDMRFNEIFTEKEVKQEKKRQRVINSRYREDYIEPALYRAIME
% is set by controls: 0 for no effect and ±100 for the full control effect; potency is the fitted concentration of half-maximal effect.

Q: CCOC(=O)C1C(=O)NCC1c1ccccc1 (configuration not stated) was tested. Which “activity change, negative = inhibition” value did it give?
A: -4.29%

Q: For CCCC/S(C)=N/S(=O)(=O)c1ccc(C)cc1 (configuration not stated), which “activity change, negative = inhibition” value is on record?
A: -1.74%

Q: For CCOC(=O)C1(C)NC(c2ccco2)C2C(=O)N(c3ccccc3)C(=O)C21 (configuration not stated), which “activity change, negative = inhibition” value is on record?
A: -18.4%

Q: With Cc1cccc(NC(=O)CSc2nc(-c3ccco3)cc(C(F)(F)F)n2)c1C as the molecule, how does the “activity change, negative = inhibition” value read?
A: 11.7%

Q: With O=C(Cn1nc(C(F)(F)F)c2c1CCCC2)Nc1ccc(Cl)cc1 as the molecule, how does the “activity change, negative = inhibition” value read?
A: 9.28%

Q: With Cc1cccc(N2CCN(C(=O)c3cccc(S(=O)(=O)N4CCc5ccccc5C4)c3)CC2C)c1 (configuration not stated) as the molecule, how does the “activity change, negative = inhibition” value read?
A: -19.5%

Q: With CC1=C(C)CC2C(=O)N(c3cccc4ccccc34)C(=O)C2C1 (configuration not stated) as the molecule, how does the Potency read?
A: 56.2 µM (active)

Q: For COc1ccccc1-n1c(=S)[nH]c2c(sc(=S)n2-c2ccc(C)cc2C)c1=O, which Potency is on record?
A: 50.1 µM (active)

Q: How did the “activity change, negative = inhibition” value turn out when COC(=O)CN1C(=O)CSc2ccc(S(=O)(=O)Nc3cc(C)ccc3C)cc21 was run?
A: -13.4%

Q: Which “activity change, negative = inhibition” value does the source give for CNC(=O)N1c2ccccc2C=Cc2ccccc21 here?
A: -7.21%

Q: How did the “activity change, negative = inhibition” value turn out when CCCOc1ccc(C(=O)Nc2ccc3oc(-c4cccc(Cl)c4Cl)nc3c2)cc1 was run?
A: -1.63%

Q: How did the Potency turn out when Cc1cccc(C)c1-n1c(C)cc(/C=C2\C(=O)NN(c3ccccc3)C2=O)c1C was run?
A: 22.4 µM (active)

Q: With Brc1nc2ncnc(NCc3ccco3)c2[nH]1 as the molecule, how does the “activity change, negative = inhibition” value read?
A: -4.62% [at 57.1 µM]

Q: Cc1cc(C)c2c(-c3ccc(F)cc3)c(C#N)c(=O)n(C)c2n1 was tested. Which “activity change, negative = inhibition” value did it give?
A: -9.54%

Q: How did the “activity change, negative = inhibition” value turn out when CCOc1ccccc1NC(=O)Cn1c(=O)n(Cc2ccccc2)c(=O)c2c(C)c(C(=O)N(C)C)sc21 was run?
A: -12.3%

Q: With Cc1ccc(S(=O)(=O)N2CCN(c3nc(-n4cnc5ccccc54)nc4ccccc34)CC2)cc1 as the molecule, how does the “activity change, negative = inhibition” value read?
A: -23.4%

Q: How did the “activity change, negative = inhibition” value turn out when Cc1cccc(NC(=O)c2nnn(CC(=O)Nc3ccc(C(C)C)cc3)c2N)c1C was run?
A: 1.33%

Q: For COc1cccc(OC)c1C(=O)Nc1nnc(C(C)C)s1, which “activity change, negative = inhibition” value is on record?
A: -3.66%

Q: With COc1ccc(-c2c(-c3cc(OC)cc(OC)c3)n(C)c3ccc(-c4ccn[nH]4)cc23)cc1 as the molecule, how does the Potency read?
A: 22.4 µM (active)

Q: O=C(CN1C(=O)COc2ccccc21)Nc1ccc(F)cc1 was tested. Which Potency did it give?
A: 50.1 µM (active)

Q: With O=C(c1ccc2c(c1)N(Cc1ccccc1)C(=O)c1ccccc1S2(=O)=O)N1CCC(Cc2ccccc2)CC1 as the molecule, how does the “activity change, negative = inhibition” value read?
A: -15.2%

Q: For Cc1ccc(CN2CCN(c3ncccn3)CC2)c(C)c1, which Potency is on record?
A: 14.1 µM (active)

Q: Which “activity change, negative = inhibition” value does the source give for Cc1cc(NS(=O)(=O)c2ccc3oc(=O)c4ncn(C)c4c3c2)ccc1Br here?
A: 4.17%

Q: With CCOc1ccc(CC(=O)NCCc2csc3nc(-c4ccccc4F)nn23)cc1 as the molecule, how does the “activity change, negative = inhibition” value read?
A: -13.4%

Q: How did the “activity change, negative = inhibition” value turn out when O=C(CC(=O)c1cccnc1)c1ccccc1 was run?
A: -10.3%

Q: Which “activity change, negative = inhibition” value does the source give for CCc1cc2c(cc3c(=O)n(CC(=O)N4CCN(c5cc(Cl)ccc5C)CC4)nc(CC)n32)s1 here?
A: -21.8%

Q: Which “activity change, negative = inhibition” value does the source give for COc1ccc(C2=Nn3c(nnc3-c3ccccc3O)SC2)cc1 here?
A: -17.9%

Q: With O=S1(=O)CCN(Cc2ccccc2Cl)CC1 as the molecule, how does the “activity change, negative = inhibition” value read?
A: -8.11%

Q: CCc1ccc(NC(=O)CN2C(=O)CCSc3ccc(S(=O)(=O)N4CCCC4)cc32)cc1 was tested. Which “activity change, negative = inhibition” value did it give?
A: -8.95%

Q: With Cc1ccc(NC(=O)CN2C(=O)C(c3ccc(F)cc3)=NC23CCCCCC3)c(C)c1 as the molecule, how does the “activity change, negative = inhibition” value read?
A: -6.38%

Q: With O=C(CC(c1cccs1)N1Cc2ccccc2C1=O)Nc1ccc(F)cc1F (configuration not stated) as the molecule, how does the “activity change, negative = inhibition” value read?
A: -31.7%

Q: For COc1ccccc1NC(=O)Cn1cnc2ccc(S(=O)(=O)N3CCC(C)CC3)cc2c1=O, which “activity change, negative = inhibition” value is on record?
A: -19.8%

Q: With CCc1ccc2ncc3c(-c4ccc(C)cc4)nn(CC(=O)NCc4ccccc4)c3c2c1 as the molecule, how does the “activity change, negative = inhibition” value read?
A: -23.7%

Q: For Cc1ccc2nc(-c3ccc(C)c(NC(=O)Cc4ccccc4)c3)oc2c1, which “activity change, negative = inhibition” value is on record?
A: -4.58%

Q: CCn1c(C(C)NC(=O)c2ccc(C)cc2)n[nH]c1=S (configuration not stated) was tested. Which Potency did it give?
A: 6.31 µM (active)

Q: For Cc1cc(C)n(-c2nnc(N3CCN(c4ccccc4)CC3)nn2)n1, which Potency is on record?
A: 50.1 µM (active)

Q: Which “activity change, negative = inhibition” value does the source give for COCCn1c(SCC(=O)Nc2nc(C)cs2)nnc1C(C)C here?
A: -6.34%

Q: How did the “activity change, negative = inhibition” value turn out when COc1cc(NC(=O)c2nc3ccccc3nc2C)cc(OC)c1OC was run?
A: -18.5%

Q: Which “activity change, negative = inhibition” value does the source give for COc1ccc(OC)c(CCNC(=O)CCCn2c(=O)c3cccn3c3cccnc32)c1 here?
A: -6.23%

Q: For Cc1ccc2[nH]cc(CCNC(=O)C3CCCCC3)c2c1, which “activity change, negative = inhibition” value is on record?
A: -6.31%

Q: Which “activity change, negative = inhibition” value does the source give for COc1ccc(NC(=O)c2sc3nc[nH]c(=O)c3c2C)cc1 here?
A: -27.1%

Q: For CC(=O)c1sc(N2C(=O)c3oc4ccccc4c(=O)c3C2c2ccc(C)cc2)nc1C (configuration not stated), which “activity change, negative = inhibition” value is on record?
A: -1.37%

Q: With CCOC(=O)N1CCN(CC(=O)Nc2ccc(F)cc2)CC1 as the molecule, how does the “activity change, negative = inhibition” value read?
A: -2.13%

Q: How did the Potency turn out when Cc1cccc(C)c1OCCN1CCOCC1 was run?
A: 28.2 µM (active)

Q: How did the Potency turn out when COc1ccc(NC(C(=O)Nc2cccc(C(C)=O)c2)c2ccccc2)cc1 (configuration not stated) was run?
A: 17.8 µM (active)

Q: COc1ccc(Br)cc1/C=N/Nc1ccc(S(=O)(=O)Nc2ccccc2C(=O)O)cc1[N+](=O)[O-] was tested. Which Potency did it give?
A: 17.8 µM (active)

Q: With COC(=O)c1ccc(COc2ccc(/C=C/C(=O)c3ccc(OC)c(CSCC(=O)O)c3)cc2OC)cc1 as the molecule, how does the Potency read?
A: 50.1 µM (active)

Q: For O=C(NCC(c1cccnc1)N1CCc2ccccc21)c1cccc(C(F)(F)F)c1 (configuration not stated), which “activity change, negative = inhibition” value is on record?
A: -7.89%

Q: CN1CCN(CC(O)COCc2ccc3c(c2)OCO3)CC1 (configuration not stated) was tested. Which “activity change, negative = inhibition” value did it give?
A: -34.4%

Q: How did the “activity change, negative = inhibition” value turn out when CCN(CC)CCNC(=O)c1cc2c(=O)oc3ccc(C)cc3c2s1 was run?
A: 5.72%

Q: For COc1ccc(Cl)cc1NC(=O)c1sc2nc3c(cc2c1N)CN(C)CC3, which “activity change, negative = inhibition” value is on record?
A: -8.42%

Q: CCOc1ccc(CCNC(=O)Cn2nc(CC)n3c(cc4sc(CC)cc43)c2=O)cc1OCC was tested. Which “activity change, negative = inhibition” value did it give?
A: -15.6%

Q: For COc1ccc(CNc2nnnn2C)cc1, which “activity change, negative = inhibition” value is on record?
A: -6.16%

Q: CCOc1ccc(CNC(=O)c2ccc3nc(CC)c(CC)nc3c2)cc1OC was tested. Which “activity change, negative = inhibition” value did it give?
A: -13.7%

Q: For COc1ccc(N2CCC(N3CCN(C)C(CCO)C3)CC2)cc1 (configuration not stated), which “activity change, negative = inhibition” value is on record?
A: -3.23%

Q: With COc1ccc(N2CCN(C(CNS(=O)(=O)c3ccc(C)cc3)c3ccccc3)CC2)cc1 (configuration not stated) as the molecule, how does the Potency read?
A: 20 µM (active)

Q: Which “activity change, negative = inhibition” value does the source give for O=C(CN1CCN(c2ccccn2)CC1)Nc1ccc(Br)cc1 here?
A: -34.8%

Q: For Cc1cc2nc(-c3ccc(NC(=O)c4cc5ccccc5o4)cc3)oc2cc1C, which “activity change, negative = inhibition” value is on record?
A: -8.17%

Q: O=C1CC(c2ccccc2)CC2=C1C(c1ccco1)n1nc(C(F)(F)F)nc1N2 (configuration not stated) was tested. Which “activity change, negative = inhibition” value did it give?
A: -27.7%

Q: CC(=O)OCC(NC(=O)C(Cc1ccccc1)NC(=O)OC(C)(C)C)C1OC(n2ccc(=O)[nH]c2=O)C(OC(C)=O)C1OC(C)=O (configuration not stated) was tested. Which “activity change, negative = inhibition” value did it give?
A: 2.76%

Q: For O=C(COC(=O)c1ccccc1F)Nc1cc(S(=O)(=O)N2CCOCC2)ccc1N1CCCC1, which “activity change, negative = inhibition” value is on record?
A: -19.7%

Q: With CCOc1ccc(NC(=O)C(CC(C)C)N2Cc3ccccc3C2=O)cc1 (configuration not stated) as the molecule, how does the “activity change, negative = inhibition” value read?
A: 0%
